Only some compounds are listed: those with a hit (about 2.3% of all), similar ones and a draw of the others.
Pol eta inh-1 – inhibitors of human DNA polymerase eta. AID 588591. Potency, µM (doses to about 114 µM), for the others: at the top dose activity change, negative = inhibition, actives largely listed as inhibitors. hit rate 1.2% among 390,000. recombinant Pol eta, fluorescent DNA replication assay; also: % is scaled to controls: 0 for no effect and ±100 for the full control effect
Target sequence (Q9Y253 whole entry, looked up): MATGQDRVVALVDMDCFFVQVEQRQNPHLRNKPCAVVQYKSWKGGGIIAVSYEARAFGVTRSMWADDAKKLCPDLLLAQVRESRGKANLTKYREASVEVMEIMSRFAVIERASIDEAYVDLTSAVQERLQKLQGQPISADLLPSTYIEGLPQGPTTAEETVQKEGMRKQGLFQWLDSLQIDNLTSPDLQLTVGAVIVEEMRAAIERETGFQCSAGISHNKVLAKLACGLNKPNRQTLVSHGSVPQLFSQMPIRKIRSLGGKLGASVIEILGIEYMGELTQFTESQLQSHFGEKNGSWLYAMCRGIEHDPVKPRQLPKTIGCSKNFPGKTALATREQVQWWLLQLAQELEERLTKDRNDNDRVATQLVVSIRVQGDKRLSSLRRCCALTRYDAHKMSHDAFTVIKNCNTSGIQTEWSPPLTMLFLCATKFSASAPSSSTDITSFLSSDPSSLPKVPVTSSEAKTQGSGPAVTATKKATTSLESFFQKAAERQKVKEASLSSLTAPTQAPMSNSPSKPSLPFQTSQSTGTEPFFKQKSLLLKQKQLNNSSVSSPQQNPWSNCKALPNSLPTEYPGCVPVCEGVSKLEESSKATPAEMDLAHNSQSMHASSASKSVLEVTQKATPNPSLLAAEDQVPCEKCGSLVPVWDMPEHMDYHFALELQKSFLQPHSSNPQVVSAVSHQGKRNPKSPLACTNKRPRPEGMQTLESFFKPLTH
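Fluorescent replication assay: 50 nM final substrate added after a 15 min room-temperature compound preincubation with 10 nM enzyme. Signal taken at 0 min and again at 10 min.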
Pol kappa inh-1 – DNA polymerase kappa (human) inhibition; Q9UBT6; purified Pol kappa, fluorescent DNA synthesis assay, 10 min; Potency, µM (doses to about 107 µM), without a hit: top-dose activity, negative = inhibition, hits mostly inhibitors; hit rate 0.53% among 400,000; AID 588579; also: % is scaled to controls: 0 for no effect and ±100 for the full control effect
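Inhibition of 10 nM Pol kappa is measured by a fluorescent read-out at 0 and 10 min following addition of 50 nM substrate (final), with a 15-min room-temperature compound preincubation.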
Pol beta inh – inhibitors of human DNA polymerase beta | P06746 | Pol beta primer extension/strand displacement, fluorescence kinetic | Potency, µM (doses to about 114 µM), for inactives: at the highest dose activity change, negative = inhibition, hits mostly inhibitors | hit rate 1.3% among 340,000 | AID 485314; also: % is scaled to controls: 0 for no effect and ±100 for the full control effect
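Preincubation: enzyme (10 nM) with compound, 15 min, RT. Reaction: substrate added to 50 nM final. Reads: 0 and 10 min. Analysis: normalized, Hill fit.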
Pol iota inh – blocks human DNA polymerase iota activity; AID 588590; Potency, µM (highest dose often 115 µM), inactives show at the top dose activity, negative = inhibition, actives largely listed as inhibitors; Q9UNA4; Pol iota fluorescent replication assay, 10 min; hit rate 1% among 390,000
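Pol iota at 10 nM preincubated 15 min with compounds at room temperature; reaction started with fluorescent substrate, 50 nM final. Fluorescence read kinetically at 0 and 10 min; buffer-only wells as negative control.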
WRN inhibitor – inhibitors of human WRN helicase; AID 651768; WRN helicase unwinding, fluorescent forked duplex, kinetic; hit rate 0.46% among 360,000; Potency, µM (highest dose often 114 µM), inactives show top-dose activity change, negative = inhibition, hits mostly inhibitors; Q14191; also: % is scaled to controls: 0 for no effect and ±100 for the full control effect; nearly all actives have a fitted effect of over 55% in size
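Screening of the MLSMR collection measured strand separation of a quenched forked DNA duplex (100 nM) by 20 nM WRN with 2 mM ATP, all final. Compounds were preincubated with enzyme 15 min at room temperature.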
Pol kappa inh-2 – confirmation of human DNA polymerase kappa inhibitors | shares compounds with Pol eta inh-1 | purified Pol-kappa, fluorescent strand-displacement substrate | Potency, µM, actives largely listed as inhibitors | hit rate 76% among 920 | AID 720501
Pol eta inh-2 – Pol eta (human) inhibition, cherry-pick confirmation; shares compounds with Pol eta inh-1; Potency, µM, hits mostly inhibitors; Pol eta primer extension, TAMRA/BHQ fluorescence, 10 min; hit rate 64% among 2,600
An asterisk follows results filed as active; ! = not active in a repeat; [ ] = dose if it differs, or a comment. Calls follow the shape of the dose curve; as a rule, active = well fitted curve in the direction sought with a large enough effect; inconclusive = small, poorly fitted or top-dose-only effect, or another doubt; inactive = no such curve, though single readings can be large; an effect the other way counts as inactive or inconclusive. Potency is read from the fitted curve at half-maximal effect.

How did COc1ccc(Cc2nc3ccc(S(=O)(=O)N4CCOCC4)cc3[nH]2)cc1OC do in these assays?
Pol eta inh-1: 3.4%; Pol kappa inh-1: -11.8%; Pol beta inh: 4.9%; Pol iota inh: 9.8%; WRN inhibitor: -7.9%

What do the screens show for `Cc1cccc(C)c1NC(=O)Cn1cc(S(=O)(=O)Cc2ccc(F)cc2)c2ccccc21`?
Pol eta inh-1: inconclusive; Pol kappa inh-1: inconclusive; Pol beta inh: 28.2µM*; Pol iota inh: inconclusive; Pol kappa inh-2: inconclusive; Pol eta inh-2: inconclusive

How did CCOC(=O)c1cc2c(=O)n3ccccc3nc2n(CCCOC)c1=NC(=O)c1cc2ccccc2o1 do in these assays?
Pol eta inh-1: -20.1%; Pol kappa inh-1: -3.3%; Pol beta inh: -15.2%; Pol iota inh: 32.4%

Results for C(=Nc1cnc2ccccc2c1)c1ccncc1 ?
Pol kappa inh-1: 2.6%; Pol iota inh: 13.3%

Results for O=c1cc(O)c2c([nH]1)CCC2 ?
Pol kappa inh-1: -10.8%; Pol iota inh: 10.1%

Results for Cc1ccc(/C=c2\sc3nc(-c4cccnc4)nn3c2=O)cc1 ?
Pol eta inh-1: 10µM*; Pol kappa inh-1: -20.9%; Pol beta inh: inconclusive; Pol iota inh: inconclusive; WRN inhibitor: inconclusive; Pol eta inh-2: inconclusive

Results for COc1ccc(C2=NC(c3ccc(Cl)cc3)C(c3ccc(Cl)cc3)N2C(=O)N2CCNC(=O)C2)c(OC(C)C)c1 (centres undefined) ?
Pol kappa inh-1: -10.2%[12 µM]

How did COc1ccc(CNC(=O)c2ccc(CN3C(=O)C(C)=C(c4ccc(C)cc4)S3(=O)=O)cc2)cc1 do in these assays?
Pol eta inh-1: 9.4%; Pol kappa inh-1: -5.5%; Pol beta inh: 0.3%; Pol iota inh: -16.9%

What do the screens show for `O=C(O)c1cc(Cl)ccc1-c1ccc(/C=C/c2cc(C(F)(F)F)[nH]c(=O)n2)o1`?
Pol eta inh-1: 50.1µM*; Pol kappa inh-1: inconclusive; Pol beta inh: -29.9%; Pol iota inh: inconclusive; WRN inhibitor: inconclusive; Pol eta inh-2: 37.9*

What do the screens show for `O=C(NNc1ccc(F)cc1F)c1cccs1`?
Pol kappa inh-1: -4.2%; Pol iota inh: 12.4%

Results for Cc1ccc(NC(=O)c2cccc(C(=O)Nc3ccc(C)cc3C(=O)O)c2)c(C(=O)O)c1 ?
Pol eta inh-1: inconclusive; Pol kappa inh-1: -36.6%; Pol beta inh: -11.7%; Pol iota inh: -19.7%; WRN inhibitor: -13.5%[11.6 µM]; Pol kappa inh-2: 15*; Pol eta inh-2: inconclusive

What do the screens show for `Cc1cc(C=C2C(=O)CCCC2=O)c(C)n1-c1ccccc1`?
Pol eta inh-1: 17.8µM*; Pol kappa inh-1: inconclusive; Pol beta inh: inconclusive; Pol iota inh: 17.8µM*; WRN inhibitor: -14.9%[11.6 µM]; Pol eta inh-2: 75.7*

How did CC(=O)Nc1ccc2c(O)cc(S(=O)(=O)O)cc2c1 do in these assays?
Pol eta inh-1: 31.6µM*; Pol kappa inh-1: inconclusive; Pol iota inh: 20µM*; WRN inhibitor: -33.6%; Pol kappa inh-2: inconclusive; Pol eta inh-2: inconclusive

Results for Nc1ccc(Br)c2cccnc12 ?
Pol eta inh-1: inconclusive; Pol kappa inh-1: 1.8%; Pol beta inh: 20.1%; Pol iota inh: inconclusive; WRN inhibitor: -14.7%; Pol eta inh-2: inconclusive

How did O=C(COc1ccccc1)Nc1ccccc1F do in these assays?
Pol eta inh-1: -6.7%; Pol kappa inh-1: 3.8%; Pol beta inh: -3.3%; Pol iota inh: 19.9%; WRN inhibitor: -25.9%

Results for N#Cc1c(SCC(=O)Nc2nc3ccccc3s2)sc2c(O)cc(=O)[nH]c12 ?
Pol eta inh-1: 4.47µM*; Pol kappa inh-1: 12.6µM*; Pol iota inh: 6.31µM*; WRN inhibitor: 39.8µM*; Pol kappa inh-2: 18.9*; Pol eta inh-2: 30.1*

Results for CCCN1CNc2c(c(=O)[nH]c(=S)n2CCc2ccc(Cl)cc2)C1 ?
Pol kappa inh-1: -20.8%; Pol iota inh: 8.1%

Results for O=C(NCc1ccccc1)c1cccc(COc2ccc3c(c2)CCC3)c1 ?
Pol eta inh-1: -13.1%; Pol kappa inh-1: -10.2%; Pol beta inh: -25.7%; Pol iota inh: 11.9%; WRN inhibitor: 0.0%

Results for Cc1csc(NC(=O)CSc2nc3sc(C)c(C)c3c(=O)[nH]2)n1 ?
Pol eta inh-1: 1.0%; Pol kappa inh-1: -29.4%; Pol beta inh: inconclusive; Pol iota inh: inconclusive; WRN inhibitor: -17.6%

Results for COc1ccc(-c2nc3ccc(C4=C(C)CC(=O)NN4)cc3[nH]2)cc1 ?
Pol kappa inh-1: -2.0%[19.4 µM]

How did O=C(NCCc1cccs1)c1ccc(Cn2c(SCc3ccc(F)cc3)nc3cccnc32)cc1 do in these assays?
Pol eta inh-1: -14.5%; Pol kappa inh-1: -7.4%; Pol beta inh: -1.1%; Pol iota inh: -12.5%

How did COC(=O)c1cc(C(=O)OC)cc(-n2c(C)cc(C(=O)COC(=O)CNS(=O)(=O)c3ccc(C)cc3)c2C)c1 do in these assays?
Pol eta inh-1: 22.4µM*; Pol kappa inh-1: -31.9%; Pol beta inh: -4.9%; Pol iota inh: inconclusive; WRN inhibitor: -23.5%[57.1 µM]; Pol eta inh-2: inconclusive

What do the screens show for `CN(CCOc1ccccc1)C(=O)CCc1nc2sc3c(c2c(=O)[nH]1)CCCC3`?
Pol eta inh-1: inconclusive; Pol kappa inh-1: -35.4%; Pol beta inh: inconclusive; Pol iota inh: 25.1µM*; WRN inhibitor: 5.7%[11.6 µM]; Pol eta inh-2: inconclusive

How did CCOC(=O)c1cc(-c2ccccc2)n(CCC(=O)Nc2ccc(Cl)c(C(F)(F)F)c2)c1C do in these assays?
Pol eta inh-1: -2.9%; Pol kappa inh-1: -0.5%[60.1 µM]; Pol beta inh: 2.5%; Pol iota inh: 6.0%

What do the screens show for `Cc1cccc(OCC(=O)N/N=C/C=C/c2ccco2)c1`?
Pol eta inh-1: inconclusive; Pol kappa inh-1: inconclusive; Pol beta inh: 35.5µM*; Pol iota inh: inconclusive; WRN inhibitor: -25.9%[57.1 µM]; Pol eta inh-2: inconclusive

Screening data: PubChem BioAssay, National Center for Advancing Translational Sciences (NCATS)
